Data taken from PubChem BioAssay AID2806 (Sanford-Burnham Center for Chemical Genomics, 2010).
About 660 (0.2%) of roughly 330,000 compounds were called active. The sample holds actives, similar compounds and a random draw of the others, so the mix is not that of the screen. A number with no mark means an inactive call.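 The calls were made as follows: active = inhibition of at least 40% at 10 µM in the primary screen; inactive = the rest.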

test system: intestinal alkaline phosphatase [Mus musculus]; experiment: mouse intestinal phosphatase enzyme inhibition – biochemical, luminescence, uHTS, primary screen (AID 2806); conditions: purified mouse IAP, CDP-Star luminescence, 30 min; at 10 µM; stronger effect = higher value;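 also: plate controls were DMSO with enzyme for no effect and no enzyme wells for full effect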

| SMILES | inhibition |
| --- | --- |
| O=C1NC(=O)N(Cc2ccco2)C(=O)/C1=C\c1ccc(-c2ccc(F)cc2)o1 | 64.1% (active) |
| COc1ccc(N2C(=O)/C(=C/c3ccco3)C(=O)NC2=S)cc1 | 42.1% (active) |
| COc1ccc2c(c1)[C@]13CCCCC1C(C2)N(C)CC3 (stereo not given in full) | 0.8% |
| COC(=O)C1=C(c2cc3ccccc3s2)C[C@@H]2CC[C@H]1N2C(=O)NCc1cccc2ccccc12 | 1% |
| O=Cc1cn(Cc2ccc(F)cc2Cl)c2ccccc12 | -2% |
| CNCC(O)c1cc(F)c(OCc2ccccc2)c(OCc2ccccc2)c1F (stereo not given) | 5.2% |
| Cc1cc(C(=O)OCC(=O)Nc2c(F)cccc2F)c(C)n1C1CC1 | 7.2% |
| O=C1NC(=O)N(Cc2ccco2)C(=O)/C1=C\c1cccn1CCOc1ccccc1 | 40.7% (active) |
| O=C1NC(=O)N(c2ccccc2)C(=O)/C1=C/c1ccc([N+](=O)[O-])s1 | 26.5% |
| O=C(O)COc1ccccc1/C=C1\C(=O)NC(=O)N(CCC2=CCCCC2)C1=O | 0.6% |
| CSc1ccc(C(=O)C2CCCN(Cc3ccn[nH]3)C2)cc1 (stereo not given) | -3.6% |
| COc1cccc(N2C(=O)NC(=O)/C(=C\c3ccc([N+](=O)[O-])s3)C2=O)c1 | 34.9% |
| O=C1NC(=O)N(CCc2ccc(F)cc2)C(=O)/C1=C/C=C/c1ccccc1 | 1.6% |
| CC1CCCCN1Cc1cccnc1 (stereo not given) | 0.7% |
| Oc1ccc2c3c1OC1[C@H](O)CC[C@@]4(O)[C@@H](C2)N(CC2CC2)CC[C@]314 (stereo not given in full) | 1.2% |
